Source: the supplement of paper PMC9262897, “Low-cost anti-mycobacterial drug discovery using engineered E. coli” (Nature Communications, 2022)
Structures can show the parent of a compound that is named as a salt. ± gives the standard deviation of the averaged measurements.

What was measured:
Assay in all cases: growth (OD600 after 10 h); higher = more growth (less inhibition)
[1] = system: E. coli TESEC Alr+ wild-type control; conditions: compound 0.1 mM; raw OD600 reference: median of DMSO wells 0.241, cell-free background 0.041
Method: (§1)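 TESEC Mtb Alr E. coli, or the Alr+ wild-type control, in 384-well plates with Prestwick library compounds at 0.1 mM and 1% DMSO, across arabinose induction levels of 1E3 to 1E7 nM. Growth is read as OD600 after 10 h at 37 °C in triplicate biological replicates.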

E. coli TESEC Mtb Alr [2] = conditions: compound 0.1 mM
Method: as §1

E. coli TESEC Mtb Asd = conditions: compound 0.1 mM
Method: (§2)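 TESEC E. coli strains in which the native enzyme is deleted and replaced by arabinose-inducible Mtb Asd, DapB, CysH or TrpD, each grown in its selective medium. Strains were screened against the Prestwick library at 0.1 mM and 1% DMSO in 384-well format at low and high arabinose induction. Growth is read as OD600 after 10 h in triplicate.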

E. coli TESEC Mtb DapB = conditions: compound 0.1 mM
Method: as §2

[3] = system: E. coli TESEC Alr+ wild-type control; conditions: compound 0.1 mM; raw OD600 reference: median of DMSO wells 0.49, cell-free background 0.052
Method: (§3)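 TESEC Mtb Alr E. coli (ΔaraC ΔtolC ΔentC Δalr ΔdadX, arabinose-inducible Mtb Alr) or the Alr+ wild-type control strain, grown in defined M9-fructose medium without D-alanine in 96-well plates with Prestwick library compounds at 0.1 mM and 1% DMSO. Low Alr induction is 0.1 µM arabinose and high induction is 10 mM arabinose.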

E. coli TESEC Mtb Alr [4] = conditions: compound 0.1 mM; remark: listed apart in the source
Method: as §3

[5] = arabinose 1000 nM, raw OD600 reference: median of DMSO wells 0.294, cell-free background 0.041
[6] = arabinose 10000 nM, raw OD600 reference: median of DMSO wells 0.264, cell-free background 0.041
[7] = arabinose 100000 nM, raw OD600 reference: median of DMSO wells 0.201, cell-free background 0.041
[8] = arabinose 1000000 nM, raw OD600 reference: median of DMSO wells 0.193, cell-free background 0.041
[9] = arabinose 10000000 nM, raw OD600 reference: median of DMSO wells 0.146, cell-free background 0.041
[10] = arabinose induction (level): High, raw OD600 reference: median of DMSO wells 0.331, cell-free background 0.041
[11] = arabinose induction (level): Low, raw OD600 reference: median of DMSO wells 0.417, cell-free background 0.041
[12] = arabinose induction (level): High, raw OD600 reference: median of DMSO wells […], cell-free background 0.041
[13] = arabinose induction (level): Low, raw OD600 reference: median of DMSO wells 0.227, cell-free background 0.041
[14] = arabinose 100 nM, raw OD600 reference: median of DMSO wells 0.413, cell-free background 0.052
[15] = arabinose 10000000 nM, raw OD600 reference: median of DMSO wells […], cell-free background 0.052

| SMILES | growth [1] | growth (E. coli TESEC Mtb Alr [2]; [5]) | growth (E. coli TESEC Mtb Alr [2]; [6]) | growth (E. coli TESEC Mtb Alr [2]; [7]) | growth (E. coli TESEC Mtb Alr [2]; [8]) | growth (E. coli TESEC Mtb Alr [2]; [9]) | growth (E. coli TESEC Mtb Asd; [10]) | growth (E. coli TESEC Mtb Asd; [11]) | growth (E. coli TESEC Mtb DapB; [12]) | growth (E. coli TESEC Mtb DapB; [13]) | growth [3] | growth (E. coli TESEC Mtb Alr [4]; [14]) | growth (E. coli TESEC Mtb Alr [4]; [15]) |
| --- | --- | --- | --- | --- | --- | --- | --- | --- | --- | --- | --- | --- | --- |
| CC(CN(C)C)CN1c2ccccc2Sc2ccccc21 (configuration not stated) [Trimeprazine tartrate] | 0.184 ± 0.019 | 0.221 ± 0.019 | 0.255 ± 0.0092 | 0.189 ± 0.012 | 0.129 ± 0.0014 | 0.168 ± 0.0079 | 0.175 ± 0.028 | 0.323 ± 0.07 | 0.192 ± 0.0094 | 0.231 ± 0.019 | 0.526 ± 0.013 | 0.392 ± 0.0092 | 0.298 ± 0.018 |
| OC(CCN1CCCCC1)(c1ccccc1)C1CCCCC1 (configuration not stated) [Trihexyphenidyl-D,L Hydrochloride] | 0.222 ± 0.012 | 0.316 ± 0.019 | 0.265 ± 0.012 | 0.194 ± 0.0034 | 0.147 ± 0.0092 | 0.164 ± 0.0019 | 0.299 ± 0.04 | 0.43 ± 0.071 | 0.179 ± 0.016 | 0.22 ± 0.018 | 0.452 ± 0.031 | 0.4127 ± 0.0033 | 0.324 ± 0.024 |
| CN1CCC(=C2c3ccccc3CCc3sccc32)CC1 [Pizotifen malate] | 0.127 ± 0.006 | 0.133 ± 0.0045 | 0.0893 ± 0.0025 | 0.0952 ± 0.0015 | 0.0482 ± 0.0045 | 0.0637 ± 0.00071 | 0.148 ± 0.013 | 0.181 ± 0.012 | 0.178 ± 0.0086 | 0.193 ± 0.0037 | 0.146 ± 0.012 | 0.402 ± 0.027 | 0.132 ± 0.054 |
| CCOC(=O)O[C@]1(C(=O)COC(=O)CC)CC[C@H]2[C@@H]3CCC4=CC(=O)C=C[C@]4(C)[C@H]3[C@@H](O)C[C@@]21C [Prednicarbate] | 0.201 ± 0.0033 | 0.268 ± 0.0098 | 0.271 ± 0.0029 | 0.269 ± 0.025 | 0.199 ± 0.012 | 0.174 ± 0.013 | 0.438 ± 0.024 | 0.37 ± 0.053 | 0.193 ± 0.008 | 0.237 ± 0.026 | 0.38 ± 0.015 | 0.401 ± 0.0095 | 0.28 ± 0.027 |
| C[C@]12C[C@H](O)[C@H]3[C@@H](CCC4=CC(=O)CC[C@@]43C)[C@@H]1CC[C@@H]2C(=O)CO [Corticosterone] | 0.143 ± 0.0016 | 0.195 ± 0.006 | 0.252 ± 0.011 | 0.143 ± 0.015 | 0.16 ± 0.0065 | 0.134 ± 0.0044 | 0.235 ± 0.059 | 0.268 ± 0.055 | 0.179 ± 0.017 | 0.206 ± 0.032 | 0.418 ± 0.033 | 0.402 ± 0.017 | 0.246 ± 0.0064 |
| C[C@]12C=CC(=O)C=C1CC[C@@H]1[C@@H]2[C@@H](O)C[C@@]2(C)[C@H]1CC[C@]2(O)C(=O)CO [Prednisolone] | 0.213 ± 0.0043 | 0.263 ± 0.0084 | 0.248 ± 0.01 | 0.162 ± 0.0057 | 0.147 ± 0.0034 | 0.13 ± 0.0047 | 0.258 ± 0.038 | 0.456 ± 0.034 | 0.179 ± 0.015 | 0.254 ± 0.041 | 0.514 ± 0.065 | 0.426 ± 0.009 | 0.306 ± 0.011 |
| CC1(C)S[C@@H]2[C@H](NC(=O)[C@H](NC(=O)N3CCNC3=O)c3ccccc3)C(=O)N2[C@H]1C(=O)O [Azlocillin sodium salt] | 0.238 ± 0.0043 | 0.312 ± 0.008 | 0.276 ± 0.0051 | 0.177 ± 0.0081 | 0.195 ± 0.013 | 0.152 ± 0.015 | 0.31 ± 0.035 | 0.442 ± 0.025 | 0.177 ± 0.015 | 0.222 ± 0.031 | 0.631 ± 0.06 | 0.403 ± 0.017 | 0.361 ± 0.013 |
| O=C(NCCO[N+](=O)[O-])c1cccnc1 [Nicorandil] | 0.2587 ± 0.0024 | 0.3 ± 0.021 | 0.286 ± 0.0046 | 0.208 ± 0.025 | 0.213 ± 0.0045 | 0.153 ± 0.0067 | 0.362 ± 0.039 | 0.377 ± 0.057 | 0.191 ± 0.0086 | 0.209 ± 0.023 | 0.481 ± 0.072 | 0.4153 ± 0.002 | 0.3332 ± 0.001 |
| CN1C(C(=O)Nc2ccccn2)=C(O)c2ccccc2S1(=O)=O [Piroxicam] | 0.195 ± 0.0024 | 0.229 ± 0.0073 | 0.253 ± 0.0061 | 0.18 ± 0.013 | 0.127 ± 0.0038 | 0.155 ± 0.003 | 0.321 ± 0.013 | 0.282 ± 0.042 | 0.181 ± 0.015 | 0.227 ± 0.068 | 0.4032 ± 0.0031 | 0.362 ± 0.1 | 0.259 ± 0.016 |
| COc1cc(C)nc(-n2nc(C)cc2OC)n1 [Epirizole] | 0.2428 ± 0.0024 | 0.263 ± 0.012 | 0.249 ± 0.0083 | 0.178 ± 0.019 | 0.18 ± 0.0057 | 0.139 ± 0.005 | 0.342 ± 0.051 | 0.465 ± 0.042 | 0.192 ± 0.025 | 0.238 ± 0.054 | 0.493 ± 0.031 | 0.421 ± 0.011 | 0.27 ± 0.12 |
| O=C1CCc2cc(OCCCCc3nnnn3C3CCCCC3)ccc2N1 [Cilostazol] | 0.148 ± 0.028 | 0.194 ± 0.027 | 0.1826 ± 0.00091 | 0.125 ± 0.0036 | 0.0688 ± 0.0017 | 0.123 ± 0.0057 | 0.225 ± 0.051 | 0.285 ± 0.033 | 0.16 ± 0.013 | 0.181 ± 0.0043 | 0.461 ± 0.015 | 0.411 ± 0.0062 | 0.145 ± 0.015 |
| Cc1ccc(N(CC2=NCCN2)c2cccc(O)c2)cc1 [Phentolamine hydrochloride] | 0.219 ± 0.0053 | 0.287 ± 0.0088 | 0.27 ± 0.0075 | 0.2 ± 0.0085 | 0.173 ± 0.0079 | 0.161 ± 0.0026 | 0.252 ± 0.065 | 0.377 ± 0.048 | 0.193 ± 0.019 | 0.252 ± 0.024 | 0.452 ± 0.0089 | 0.411 ± 0.019 | 0.352 ± 0.026 |
| CC(COc1ccccc1)NC(C)C(O)c1ccc(O)cc1 (configuration not stated) [Isoxsuprine hydrochloride] | 0.224 ± 0.0098 | 0.29 ± 0.014 | 0.256 ± 0.003 | 0.183 ± 0.011 | 0.156 ± 0.0029 | 0.157 ± 0.0078 | 0.25 ± 0.081 | 0.402 ± 0.079 | 0.202 ± 0.042 | 0.271 ± 0.028 | 0.5 ± 0.066 | 0.413 ± 0.0062 | 0.34 ± 0.02 |
| CCN[C@H]1C[C@H](C)S(=O)(=O)c2sc(S(N)(=O)=O)cc21 [Dorzolamide hydrochloride] | 0.24 ± 0.0034 | 0.296 ± 0.003 | 0.293 ± 0.013 | 0.211 ± 0.038 | 0.187 ± 0.0042 | 0.15 ± 0.0023 | 0.216 ± 0.014 | 0.355 ± 0.06 | 0.199 ± 0.016 | 0.253 ± 0.023 | 0.47 ± 0.0087 | 0.4329 ± 0.0026 | 0.337 ± 0.019 |
